The source made the active and inactive calls. A call without a number means that no potency is given here. Calls follow the shape of the dose curve; as a rule, active = well fitted activation curve with a large enough effect; inconclusive = small, poorly fitted or top-dose-only effect; inactive = no such curve, though single readings can be large or run the other way.
Potency is read from the fitted curve at half-maximal effect.

The experiment in a line: Confirmatory qHTS for Identification of Small Molecule Activators of Huntingtin-Antisense Promoter Activity. The settings on record: HEK293 HTT-AS promoter firefly luciferase reporter, 24 h; series mostly up to 57.5 µM. The source says:
Assay Provider: Russell L. Margolis M.D.
Department Neurology, Johns Hopkins University School of Medicine, Baltimore, MD
Huntington's Disease (HD) is a neurodegenerative disorder caused by a CAG repeat expansion in exon 1 of huntingtin (HTT). While there are currently no disease-modifying treatments for HD, recent efforts have focused on development of nucleotide-based therapeutics to lower HTT expression. As an alternative to siRNA or oligonucleotide methods, we hypothesized that suppression of HTT expression might be accomplished by small molecules that either (1) directly decrease HTT expression by suppressing HTT promoter activity or (2) indirectly decrease HTT expression by increasing the promoter activity of HTT-AS, the gene antisense to HTT that appears to inhibit expression of HTT.
We developed and employed a high throughput screen for modifiers of HTT and HTT-AS promoter activity using luminescent reporter HEK293 cells; of the 52,041 compounds tested, we identified 898 replicable hits. We used a rigorous stepwise approach to assess compound toxicity and the capacity of the compounds to specifically lower huntingtin protein in 5 different cell lines, including HEK293 cells, HD lymphoblastoid cells, mouse primary neurons, HD iPSCs differentiated into cortical-like neurons, and HD hESCs. We found no compounds which were able to lower huntingtin without lowering cell viability in all assays, though the potential efficacy of a few compounds at non-toxic doses could not be excluded.
SEQUENCE No. (1, 2, 3, etc.); […] (e.g., Cells, Incubation, Reagent, etc.); VALUE and DESCRIPTION.
1; Reagent; 4 uL; 2,500 Hek293 luciferase reporter cells per wells
3; Compound; 23 nL; Control inhibitor / compound library
5; Reagent; 2.5 uL; Firefly Luc reagent; Dual-Glo Luciferase Reporter Assay System (Promega)
6; Time; 10 min; room temperature incubation
7; Detection; Luminescence; FLuc
NOTES (numbers refer to sequence above)
1; High-throughput screening, measuring luminescence from a Hek293 luciferase reporter, was performed in 1,536 well white-walled tissue-culture treated plates. 2,500 cells were plated in 4 uL of Opti-MEM per well using a Multidrop Combi Reagent Dispenser (ThermoFisher).
2; Assay plates were cultured for 24 hours.
3; Control inhibitor (PTC124; final concentration of 50 uM) and compound library (at final concentrations of 460 nM - 57.5 uM) were added to the assay plate using the Kalypsis Pintool Robotic System equipped with 1536 pinheads.
4; Cells were then incubated for 24 hours at 37C prior to luminescence measurements.
5; In all cases, luminescence was measured using the Dual-Glo Luciferase Reporter Assay System (Promega) following the manufacturer's instructions.
6; Room temperature incubation.
7; Luminescence signal was obtained using the PerkinElmer ViewLux plate reader. Results were normalized to vehicle control (0% activity) and zero RLU (-100% activity).
As for `O=C(CCCn1ccc2cc(S(=O)(=O)N3CCCC3)ccc21)NCc1ccc(Cl)cc1`, the Potency entry was “inactive”.

As for `COc1ccc(C2c3c(-c4c(C)cc(C)cc4O)n[nH]c3C(=O)N2Cc2ccco2)cc1` (stereo not given), the Potency result is “inactive”. For `CCCOc1cccc(NC(=O)c2c(-c3ccccc3Cl)noc2C)c1` the value was “inactive”; for `Cc1ccc(Cl)cc1-n1ncc2c(NCCCc3ccccc3)ncnc21`, “inactive”; for `COc1cc(Br)c(C2CC(=O)Nc3cc4c(cc32)OCCO4)cc1OC` (stereo not given), “inactive”.

As to `Cc1nc(C)c(-c2ccc(SCC(=O)Nc3ccc(F)c(F)c3)nn2)s1`, the Potency entry is “inactive”. As to `CCC1CCCCN1C(=O)CSc1nc(-c2ccc(OC)c(OC)c2)cc(C(F)(F)F)n1` (stereo not given), the Potency entry is “inactive”. As for `COc1ccccc1C(=O)NCCSc1c(C)[nH]c2ccccc12`, the entry is “inactive”. For `COc1ccccc1C1C=C(c2ccc(F)cc2)Nc2nc(-c3ccc(Cl)cc3)nn21` (stereo not given) the value was “inactive”; for `COc1ccccc1CCNC(=O)c1ccc(-c2nc(CSc3ccc(C)cc3)c(C)o2)cc1`, “inactive”; for `CCc1c(C)sc2c1CCN(Cc1ccccc1F)C2c1ccccc1` (stereo not given), “inactive”. For the compound `Cc1cc(C)c(/C=C/c2onc(C)c2S(=O)(=O)N2CCC(C(=O)NCc3ccco3)CC2)c(C)c1`, the Potency entry was “inactive”. As for `COc1ccc2oc(=O)c(C(=O)NCCc3c(C)[nH]c4ccc(C)cc34)cc2c1`, the entry is “inactive”; as for `Cc1cc(C)c(S(=O)(=O)NCCc2sc3nc(-c4ccc(F)cc4)nn3c2C)c(C)c1`, “inactive”; as for `CCOc1ccccc1CNC(=O)C(CC)n1nc(C)c2c(C)n(-c3ccccc3)nc2c1=O` (stereo not given), “inactive”. For `CCn1c(SCc2cccc(Br)c2)nnc1-c1nonc1NC(C)=O` the value was “inactive”; for `COc1ccc(S(=O)(=O)NCCc2sc3nc(-c4ccc(C)cc4)nn3c2C)cc1F`, “inactive”; for `COc1ccc(NC(=O)CN2C(=O)C(C)(C)c3ccccc32)cc1Cl`, “inactive”. As for `CCOC(=O)c1cnc2ccc(OCC)cc2c1Nc1ccc(OCc2ccccc2Cl)cc1`, the entry is “inactive”. Consider `CC(C)(C)OC(=O)N1CCC(c2c(C(=O)N3CCC(c4ccccc4)C3)cnn2-c2ccc(Cl)cc2)CC1` (stereo not given), for which the Potency result is “inactive”.

On to `COc1ccc2sc(N(Cc3cccnc3)C(=O)c3ccco3)nc2c1`, for which the Potency result is “inactive”. In the case of `CCOc1cc(C(=O)Nc2ccc3oc(-c4ccc(CC)cc4)nc3c2)cc(OCC)c1OCC`, the Potency entry was “inactive”. As for `Cc1cccc(N2CCN(S(=O)(=O)c3ccc(F)c(C(=O)Nc4cccc(Cl)c4C)c3)CC2C)c1` (stereo not given), the entry is “inactive”; as for `C#C[C@]1(O)CC[C@H]2[C@H]3CCc4cc(OC)ccc4[C@H]3CC[C@@]21C`, “inactive”; as for `COc1ccc(-c2ccc3ncc4c(c3c2)n(-c2ccc(N3CCNCC3)c(C(F)(F)F)c2)c(=O)n4C)cn1`, “inactive”. For `COc1ccccc1N1CCN(C(CNC(=O)C(=O)NCCc2ccccc2)c2cccnc2)CC1` (stereo not given) the value was “inactive”; for `Cc1cc(OCC(=O)N2CCC(c3nc4ccccc4s3)CC2)ccc1Cl`, “inactive”. For `COc1ccc(-c2cc(C(=O)N3CCN(c4ccccc4OC)CC3)c3cc(C(C)C)ccc3n2)cc1` the value was “inactive”; for `CC(C)(C)C(=O)NCCc1nc2ccccc2n1CCCCOc1ccccc1`, “inactive”.

Consider `CC(=O)Nc1ccc(S(=O)(=O)Nc2cc(-c3cn4ccccc4n3)ccc2C)cc1`, for which the Potency was 10.7 µM (active). For `Cc1ccc(NCc2cccn2-c2nnc(N3CCC(C(=O)NCCC(C)C)CC3)s2)cc1`, the Potency result is “inactive”. For `Cc1ccc(C(=O)Nc2nc(-c3nnn(-c4cccc(Cl)c4C)c3C)ns2)cc1C` the value was “inactive”.

For `CC(C)c1nc2ccc(C(=O)NCCCN3CCN(c4cccc(Cl)c4)CC3)cc2o1`, the Potency entry was “inactive”. As for `CCOC(=O)C1=C(CN2CCN(c3ccc(OC)cc3)CC2)NC(=O)NC1c1ccc(OC)cc1` (stereo not given), the entry is “inactive”; as for `Cc1ccc(N2C(=O)C(CC(=O)Nc3ccccc3)N(CCC3=CCCCC3)C2=O)cc1` (stereo not given), 6.75 µM (active). For `O=C(CN1C(=O)C2(SCC(=O)N2c2cccc(Cl)c2)c2ccccc21)NCCc1ccccc1` (stereo not given) the value was “inactive”; for `COc1cc(C[C@@H](CO)[C@H](CO)Cc2ccc(O)c(OC)c2)ccc1O`, “inactive”; for `CCCCN1CC(c2nc3ccccc3n2CCCCOc2ccccc2C)CC1=O` (stereo not given), “inactive”. Take `COc1ccc(CC(=O)Nc2ccc(-c3nc4ccccc4s3)cc2Cl)cc1OC`: the Potency entry was “inactive”. As for `Cc1ccc(CN2CCCn3nc(C(=O)NCc4ccc(OC(C)C)cc4)cc3C2=O)cc1`, the entry is “inactive”.

Source of the values: PubChem BioAssay AID1508622 (National Center for Advancing Translational Sciences (NCATS), 2021).
